# According to PubChem BioAssay (NCATS):
# Records with an inconclusive call do not appear. Calls of active or inactive are those of the source. The call rests on the fitted dose curve; in most records, active means well fitted cell-killing curve with a large enough effect; inconclusive means small, poorly fitted or top-dose-only effect, or effect the other way; inactive means flat fitted curve, though single readings scatter.
# Tested on: HeLa
# Assay: Primary qHTS to identify gynecologic anti-cancer compounds using libraries of approved drugs and bioactive compounds (AID 1345084); further: nearly all actives have a fitted effect of over 55% in size
# Conditions: Gynecologic cancer cell panel viability, ATPlite luminescence, 48 h; series mostly up to 57.5 µM; activity change, negative = cytotoxicity: at the top concentration
# In short: (§1)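 Cells, 1,000 per well, plated 16 h, then exposed 48 h at 37 C to compounds. Viability by ATPlite luminescence after 15 min at room temperature.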
# On the % scale 0 is the no-effect control and ±100 the full control effect.
row,Compound,"activity change, negative = cytotoxicity"
1,NCC(=O)O,-2.94% [at 25.3 µM] (inactive)
2,Cc1c(N)cccc1C(F)(F)F,5.24% (inactive)
3,O=C(O)CCC(=O)OC[C@@H](NC(=O)C(Cl)Cl)[C@H](O)c1ccc([N+](=O)[O-])cc1,4.4% (inactive)
4,O=C(COCCOCCOCC(=O)Nc1c(I)cc(I)c(C(=O)O)c1I)Nc1c(I)cc(I)c(C(=O)O)c1I,7.61% (inactive)
5,CC(=O)[C@@]1(O)CC[C@H]2[C@@H]3C[C@H](C)C4=CC(=O)CC[C@]4(C)[C@H]3CC[C@@]21C,-2.51% (inactive)
6,CCN(CC)CC(=O)OCC(=O)[C@@]1(O)CC[C@H]2[C@@H]3CCC4=CC(=O)CC[C@]4(C)[C@H]3[C@@H](O)C[C@@]21C,13.6% (inactive)
7,C[C@@]12CCC[C@H]1[C@@H]1CC[C@H]3C[C@@H](O)CC[C@]3(C)[C@H]1CC2,21.4% (inactive)
8,CCCCC(CC)COC(=O)c1ccccc1C(=O)O (centres undefined),-3.93% [at 116 µM] (inactive)
9,N=C(N)c1ccc(OCCCOc2ccc(C(=N)N)cc2)cc1,-21.5% (inactive)
10,CC(C)(C)CC(=O)OCC(=O)[C@@]1(O)CC[C@H]2[C@@H]3CCC4=CC(=O)C=C[C@]4(C)[C@H]3[C@@H](O)C[C@@]21C,-2.35% (inactive)
11,CN=C(N)NC(=O)Nc1c(C)cccc1C,-6.29% (inactive)
12,CO[C@@H]1[C@@H](O[C@@H]2O[C@H](C)[C@@H](O[C@H]3C[C@@](C)(O)[C@@H](O)[C@H](C)O3)[C@H](N(C)C)[C@H]2O)[C@@H](CC=O)C[C@@H](C)[C@@H](O[C@@H]2CC[C@H](N(C)C)[C@@H](C)O2)/C=C/C=C/C[C@@H](C)OC(=O)C[C@H]1OC(C)=O,-2.16% (inactive)
13,CN(C)CCOC(c1ccccc1)c1ccc(Br)cc1 (centres undefined),-4.36% (inactive)
14,O=C(CCCCC(=O)Nc1c(I)cc(I)c(C(=O)O)c1I)Nc1c(I)cc(I)c(C(=O)O)c1I,6.61% (inactive)
15,OC[C@]1(O)OC[C@@H](O)[C@H](O)[C@@H]1O,3.26% (inactive)
16,CN1CCC(=C2c3ccccc3CCc3cccnc32)CC1,0.513% (inactive)
17,CN1Cc2cc(C(=O)N3CCC(C4CCNCC4)CC3)ccc2NC(CC(=O)O)C1=O (centres undefined),10.9% (inactive)
18,Nc1c(I)cc(I)c(C(=O)N(CCC(=O)O)c2ccccc2)c1I,-2.92% (inactive)
19,Cc1ccccc1N1CCN(CCc2nnc3n2CCCC3)CC1,9.84% (inactive)

row,Compound,"activity change, negative = cytotoxicity"
1,O=C(NO)c1ccccc1,-0.738% [at 116 µM] (inactive)
2,Cc1ccc2ccc(Cl)cc2n1,-0.494% (inactive)
3,Cc1ncc(CO)c(CO)c1O,-10.3% (inactive)
4,O=C1CC2(CCCC2)CC(=O)N1CCNCC1COc2ccccc2O1 (centres undefined),1.66% (inactive)
5,CC(=O)OCC[N+](C)(C)C,0.402% (inactive)
6,Oc1ccccc1,-3.43% (inactive)
7,c1ccc(C(O[C@H]2CCCN(CCc3ccc4c(c3)OCO4)C2)c2ccccc2)cc1,3.35% (inactive)
8,CCCCC(=O)OCC(=O)[C@H]1[C@H](C)C[C@H]2[C@@H]3C[C@H](F)C4=CC(=O)C=C[C@]4(C)[C@@]3(F)[C@@H](O)C[C@@]21C,4.26% (inactive)
9,O=C(OCC(O)CO)c1ccccc1Nc1ccnc2c(C(F)(F)F)cccc12 (centres undefined),1.29% (inactive)
10,CN1C(CSCC(F)(F)F)Nc2cc(Cl)c(S(N)(=O)=O)cc2S1(=O)=O (centres undefined),2.37% (inactive)
11,COc1cc(C=O)ccc1O,5.96% (inactive)
12,O=C(O)/C=C(\CC(=O)O)C(=O)O,-7.33% (inactive)
13,O=C(CCCCCCCCC#CI)Oc1ccccc1,0.158% (inactive)
14,NC(=O)COCCN1CCN(C(c2ccccc2)c2ccc(Cl)cc2)CC1 (centres undefined),-9.29% (inactive)
15,COC(=O)C1=C(C)NC(COC(N)=O)=C(C(=O)OC(C)C)C1c1cccc(Cl)c1Cl (centres undefined),-10.6% (inactive)
16,CC(=O)OCC(=O)[C@@]1(O)[C@H](OC(C)=O)C[C@H]2[C@@H]3CCC4=CC(=O)C=C[C@]4(C)[C@@]3(F)[C@@H](O)C[C@@]21C,15.9% (inactive)
17,O=C(c1ccccc1)c1ccccc1,10.7% (inactive)
18,C[C@H]1C[C@@H]2[C@H]([C@@H](O)C[C@@]3(C)[C@H]2CC[C@]3(O)C(=O)CO)[C@@]2(C)C=CC(=O)C=C12,0.313% (inactive)

# Tested on: Hek293T
# Assay: as above
# Conditions: Gynecologic cancer cell panel viability, ATPlite luminescence, 48 h, control line for the selectivity index; series mostly up to 57.5 µM; activity change, negative = cytotoxicity: at the top concentration
# In short: as §1
row,Compound,"activity change, negative = cytotoxicity"
1,NCC(=O)O,0.125% [at 25.3 µM] (inactive)
2,Cc1c(N)cccc1C(F)(F)F,1.15% (inactive)
3,O=C(O)CCC(=O)OC[C@@H](NC(=O)C(Cl)Cl)[C@H](O)c1ccc([N+](=O)[O-])cc1,-1.15% (inactive)
4,O=C(COCCOCCOCC(=O)Nc1c(I)cc(I)c(C(=O)O)c1I)Nc1c(I)cc(I)c(C(=O)O)c1I,0.619% (inactive)
5,CC(=O)[C@@]1(O)CC[C@H]2[C@@H]3C[C@H](C)C4=CC(=O)CC[C@]4(C)[C@H]3CC[C@@]21C,-0.674% (inactive)
6,CCN(CC)CC(=O)OCC(=O)[C@@]1(O)CC[C@H]2[C@@H]3CCC4=CC(=O)CC[C@]4(C)[C@H]3[C@@H](O)C[C@@]21C,0.54% (inactive)
7,C[C@@]12CCC[C@H]1[C@@H]1CC[C@H]3C[C@@H](O)CC[C@]3(C)[C@H]1CC2,1.79% (inactive)
8,CCCCC(CC)COC(=O)c1ccccc1C(=O)O (centres undefined),7.62% [at 116 µM] (inactive)
9,N=C(N)c1ccc(OCCCOc2ccc(C(=N)N)cc2)cc1,-6.06% (inactive)
10,CC(C)(C)CC(=O)OCC(=O)[C@@]1(O)CC[C@H]2[C@@H]3CCC4=CC(=O)C=C[C@]4(C)[C@H]3[C@@H](O)C[C@@]21C,-1.76% (inactive)
11,CN=C(N)NC(=O)Nc1c(C)cccc1C,8.31% (inactive)
12,CO[C@@H]1[C@@H](O[C@@H]2O[C@H](C)[C@@H](O[C@H]3C[C@@](C)(O)[C@@H](O)[C@H](C)O3)[C@H](N(C)C)[C@H]2O)[C@@H](CC=O)C[C@@H](C)[C@@H](O[C@@H]2CC[C@H](N(C)C)[C@@H](C)O2)/C=C/C=C/C[C@@H](C)OC(=O)C[C@H]1OC(C)=O,-29.8% (inactive)
13,CN(C)CCOC(c1ccccc1)c1ccc(Br)cc1 (centres undefined),-20% (inactive)
14,O=C(CCCCC(=O)Nc1c(I)cc(I)c(C(=O)O)c1I)Nc1c(I)cc(I)c(C(=O)O)c1I,-0.367% (inactive)
15,OC[C@]1(O)OC[C@@H](O)[C@H](O)[C@@H]1O,1.68% (inactive)
16,CN1CCC(=C2c3ccccc3CCc3cccnc32)CC1,-36.9% (inactive)
17,CN1Cc2cc(C(=O)N3CCC(C4CCNCC4)CC3)ccc2NC(CC(=O)O)C1=O (centres undefined),27.9% (inactive)
18,Nc1c(I)cc(I)c(C(=O)N(CCC(=O)O)c2ccccc2)c1I,9.29% (inactive)
19,Cc1ccccc1N1CCN(CCc2nnc3n2CCCC3)CC1,6.69% (inactive)

row,Compound,"activity change, negative = cytotoxicity"
1,O=C(NO)c1ccccc1,7.04% [at 116 µM] (inactive)
2,Cc1ccc2ccc(Cl)cc2n1,0.967% (inactive)
3,Cc1ncc(CO)c(CO)c1O,2.84% (inactive)
4,O=C1CC2(CCCC2)CC(=O)N1CCNCC1COc2ccccc2O1 (centres undefined),-9.18% (inactive)
5,CC(=O)OCC[N+](C)(C)C,-15.5% (inactive)
6,Oc1ccccc1,-0.504% (inactive)
7,c1ccc(C(O[C@H]2CCCN(CCc3ccc4c(c3)OCO4)C2)c2ccccc2)cc1,5.11% (inactive)
8,CCCCC(=O)OCC(=O)[C@H]1[C@H](C)C[C@H]2[C@@H]3C[C@H](F)C4=CC(=O)C=C[C@]4(C)[C@@]3(F)[C@@H](O)C[C@@]21C,-1.47% (inactive)
9,O=C(OCC(O)CO)c1ccccc1Nc1ccnc2c(C(F)(F)F)cccc12 (centres undefined),-3.51% (inactive)
10,CN1C(CSCC(F)(F)F)Nc2cc(Cl)c(S(N)(=O)=O)cc2S1(=O)=O (centres undefined),-6.62% (inactive)
11,COc1cc(C=O)ccc1O,-0.575% (inactive)
12,O=C(O)/C=C(\CC(=O)O)C(=O)O,0.686% (inactive)
13,O=C(CCCCCCCCC#CI)Oc1ccccc1,-5.63% (inactive)
14,NC(=O)COCCN1CCN(C(c2ccccc2)c2ccc(Cl)cc2)CC1 (centres undefined),-3.07% (inactive)
15,COC(=O)C1=C(C)NC(COC(N)=O)=C(C(=O)OC(C)C)C1c1cccc(Cl)c1Cl (centres undefined),1.37% (inactive)
16,CC(=O)OCC(=O)[C@@]1(O)[C@H](OC(C)=O)C[C@H]2[C@@H]3CCC4=CC(=O)C=C[C@]4(C)[C@@]3(F)[C@@H](O)C[C@@]21C,-4.37% (inactive)
17,O=C(c1ccccc1)c1ccccc1,1.05% (inactive)
18,C[C@H]1C[C@@H]2[C@H]([C@@H](O)C[C@@]3(C)[C@H]2CC[C@]3(O)C(=O)CO)[C@@]2(C)C=CC(=O)C=C12,-3.45% (inactive)
